# High-throughput results as filed in PubChem.
# IL1B secr inh – inflammasome signaling inhibition, IL-1 beta readout; THP-1 LPS/ATP IL-1B secretion, AlphaLISA, 16 h; active compounds read low; activity change, % at 57.5 µM; 4.7% of 360,000 active; AID 743279; in the data active means activity change below about -50%; inconclusive means mostly about -30% to -49%
#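 THP-1 cells pretreated 1 hr with compounds (up to 57.5 uM final), then stimulated with LPS (250 ng/mL final) plus ATP (1.25 mM final); secreted IL-1B measured by AlphaLISA after 16 hr, decreased signal indicating inhibition.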
# ELG1 DNA repair – inhibitors of ELG1-dependent DNA repair in HEK293T cells; HEK293T ELG1-luciferase reporter, luminescence, 16 h; DNA damage induced by 5-fluorouridine; Potency, µM (doses to about 46.1 µM), for the others: at the highest dose activity change, negative = inhibition, most hits filed as inhibitors; 2.3% of 330,000 active; further: potency means the concentration at half of the fitted maximal effect; nearly all actives have a fitted effect of over 55% in size
#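 5-Fluorouridine DNA damage + compound/DMSO, 2,000 cells/well, 16 h, 37 °C/5% CO2. ONE-Glo, 30 min RT, luminescence. Readout = decrease in reporter signal.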
# HT1080 IDH1KD tx – kills HT-1080 cells with IDH1 knockdown. Potency, µM (top dose mostly 46.1 µM), for the others: at the highest dose activity, negative = toxicity, usual class: cytotoxic. HT-1080 IDH1 knockdown viability, ATP luminescence, 48 h. 2% of 360,000 active;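 further: potency means the concentration at half of the fitted maximal effect; 0% = DMSO wells and -100% = cell-free medium wells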
#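 Assay cells: HT-1080 with IDH1 knockdown, 750 per well, RPMI/5% FBS. Exposure: 48 h at 37 °C following 2 h pre-incubation. Read: CellTiter-Glo luminescence; fitted concentration-response, curve class assigned.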
# HT1080-NT tox – kills 2HG-producing HT-1080-NT fibrosarcoma cells; HT-1080-NT fibrosarcoma viability, CellTiter-Glo ATP luminescence, 48 h; Potency, µM (doses to about 46.1 µM), for the others: at the highest dose activity, negative = less viability, usual class: cytotoxic; 1.6% of 360,000 active; AID 686970;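 further: NT is the 2HG producing partner of a matched IDH1 knockdown line; potency means the concentration at half of the fitted maximal effect; 0% = DMSO-treated cells and -100% = media-only wells without cells; nearly all actives have a fitted effect of over 55% in size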
#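 Read-out is CellTiter-Glo luminescence after 10 minutes at room temperature, following 48 hours' compound treatment of HT-1080-NT cells (750 cells/well, RPMI, 5% FBS, 37 degrees C).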
# TDP1 cell noCPT – qHTS for Inhibitors of human tyrosyl-DNA phosphodiesterase 1 (TDP1): qHTS in cells in absence of CPT | DT40 Tdp1-/- hTDP1 cells, no CPT, ATP luminescence, 48 h | Potency, µM (titrated, usually from 46.2 µM), inactives show at the highest dose activity change, negative = growth inhibition, actives largely listed as inhibitors | 15% of 420,000 active; further: potency means the concentration at half of the fitted maximal effect; nearly all actives have a fitted effect of over 55% in size
#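 DT40 Tdp1-/-;hTDP1 cells, no CPT (DMSO vehicle only), 400 cells/well; compounds pin-transferred; ≥48 hr, 37 °C; CellTiter-Glo 30 min RT dark, luminescence read.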
# TDP1 cell CPT – growth inhibition of DT40 Tdp1-/-;hTDP1 cells with camptothecin (screen for TDP1 inhibitors); chicken DT40 Tdp1-/-;hTDP1 cells + 20 nM CPT, ATP luminescence, 48 h; Potency, µM (titrated, usually from 46.2 µM), for the others: top-dose activity change, negative = growth inhibition, usual class: inhibitors; 12% of 420,000 active; further: potency means the concentration at half of the fitted maximal effect; nearly all actives have a fitted effect of over 55% in size
#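 Cell growth measured by CellTiter-Glo luminescence after a minimum 48 h, 37 C compound exposure with 20 nM CPT in Tdp1-knockout DT40 cells stably expressing hTDP1, seeded 400/well; qHTS titration format.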
# Active calls of the source: *; ? = inconclusive; . = no result given; ! = not confirmed by another sample; [ ] = remark or other dose. Most compounds without a hit are left out; they make up all but 19% or so of the library. Unless noted, the call rests on the fitted dose curve; in most records, active means well fitted curve in the direction sought with a large enough effect; inconclusive means small, poorly fitted or top-dose-only effect, or another doubt; inactive means no such curve, though single readings can be large; an effect the other way counts as inactive or inconclusive. Unless noted, on the % scale 0 is the no-effect control and ±100 the full control effect.
SMILES,IL1B secr inh,ELG1 DNA repair,HT1080 IDH1KD tx,HT1080-NT tox,TDP1 cell noCPT,TDP1 cell CPT
Cc1ccccc1NC(=O)NCCCN1CCCC1,35.3,7.4%,4.7%,-3.2%,12.3%,-17.8%
Cc1ccc(-n2nc(CO)c(C(=O)NCc3cccs3)n2)cc1,.,.,.,.,1.0%,8.0%
COc1cccc(C2Nc3ccccc3NC3=C2C(=O)CC(C)(C)C3)c1 (stereo not given),-22.5,8.9%,7.9%,5.5%,-0.8%,-3.2%
Cc1nc2cc(-c3cccc(F)c3)nn2c(N2CCN(C(=O)c3ccco3)CC2)c1C,-14.3,16.4µM*,-6.6%,-5.4%,14.6µM*,14.6µM*
Cc1[nH]c2ccccc2c1/C=C/c1ccnc2ccccc12,.,.,.,.,2.82µM*,5.62µM*
C[C@@H]1CN(Cc2ccc3c(c2)CN(C(=O)c2ccc(Oc4ccccc4)o2)CCO3)C[C@H](C)O1,.,.,.,.,11.6µM*,-14.0%[9.04 µM]
Cc1cccc(CNC(=O)c2cnn(-c3ncc4c(n3)-c3ccccc3CC4)c2C2CC2)n1,.,.,.,.,5.1%,6.6%[9.04 µM]
COC/C=C/C1=CC2=CC(=O)C(C)(OC(=O)c3cnc4ccccc4n3)C(=O)C2=CN1c1ccc(OC)cc1 (stereo not given),14.9,.,0.9%,3.1%,?,?
COc1ccc2oc3cc(C)[n+]([O-])c(-c4ccc(Br)cc4)c3c2c1,-2.5,20.6µM*,-5.0%,-8.1%,0.0082µM*,?
CCCc1cc(-c2ccc(O)c(OCC)c2)c(C#N)c(N)n1,4.4,?,?,-16.6%,?,-26.0%
CCCCCCCc1c(O)nc(SCCN(C)C)[nH]c1=O,-51.0*,?,3.4%,16.4%,-0.4%,6.7%
CCCc1nc2ccc(Cl)cn2c1Cc1cccc(Cl)c1,-2.9,.,?,?,8.2µM*,10.3µM*
CCN(CC)c1ccc(NC(=O)CCCN2C(=O)C(c3ccccc3)Oc3cccnc32)c(C)c1 (stereo not given),.,.,.,.,10.3µM*,18.4µM*
CC1CCC(NC(=O)c2ccc3c(c2)S(=O)(=O)c2ccccc2C3=O)CC1 (stereo not given),-3.9,.,-1.2%,-1.4%,14.6µM*,?
CCOc1cc(CNCc2ccncc2)cc(Br)c1OCc1ccccc1F,-12.9,-22.7%,?,?,?,?
CCOCCCNc1nc(C(F)(F)F)nc2c1nnn2Cc1ccccc1Cl,-20.3,18.3µM*,0.0%,?,14.6µM*,18.4µM*
CCc1nnc(NC(=O)c2ccc(F)c(S(=O)(=O)N3CCCCC3)c2)s1,-12.2,?,-0.9%,-5.1%,1.4%,0.5%
CCCc1nc2ccccc2c(C(=O)OCC(=O)Nc2cccc(S(=O)(=O)N3CCOCC3)c2)c1CC,-10.0,25.9µM*,?,?,?,11.6µM*
CCN(CC)CCCn1c2c(c(SCC(=O)Nc3cc(OC)cc(OC)c3)nc1=O)CCC2,?,4.6%,-16.0%,-17.0%,18.4µM*,?
COc1cc2c(C=O)c3c4c(cc(OC)c(OC)c4c2cc1OC)CCN3C,.,.,.,.,11.9µM*,11.9µM*
Cc1ccc(S(=O)(=O)/N=C(/Nc2ccc([N+](=O)[O-])cc2[N+](=O)[O-])c2ccccc2)cc1,-66.7*,23.1µM*,0.2%,-17.0%,?,?
Cc1c(Cl)cccc1NC(=O)CN1CCN(CCO)CC1,-4.6,-3.3%,5.8%,10.1%,3.1%,-6.4%
O=C(COC(=O)c1ccc(OC(F)(F)F)cc1)NCCN1C(=O)CSC1=O,-8.7,1.4%,-3.3%,3.1%,0.0%,-6.1%
Cn1cc(C(=O)N/N=C/c2cccs2)c2ccccc21,-11.5,?,?,-29.7%,8.2µM*,5.8%
